This is an account of results in PubChem BioAssay (NCI).

About 83,000 compounds went through this panel and 20% of them were active in at least one assay; those are over-represented in the sample as a whole.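 For each line, cells grew in 96-well plates with the test compound present at a single concentration for 48 hours.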 Values without a mark were called inactive. Activity calls are given as the source filed them. How the source made its calls: active means growth percent below 10; inactive means the rest.

Assay in all cases: NCI-60 one-dose screen, 48 h (100 = growth as untreated, 0 = no growth, -100 = all killed)
In experiment [1] the test system is SK-MEL-2 melanoma. The note with it: 10 µM unless noted.
Experiment [2] relates to SN12C renal. As to conditions: 10 µM unless noted.
Experiment [3] concerns UO-31 renal. As to conditions: 10 µM unless noted.
Experiment [4] concerns TK-10 renal. The note with it: 10 µM unless noted.
The test system of experiment [5] is ACHN renal. As to conditions: 10 µM unless noted.
Experiment [6] has as its system CAKI-1 renal. The note with it: 10 µM unless noted.
The subject of experiment [7] is A498 renal. As to conditions: 10 µM unless noted.
In experiment [8] the test system is MOLT-4 leukemia. The note with it: 10 µM unless noted.
Experiment [9] deals with SR leukemia. The note with it: 10 µM unless noted.
Experiment [10] deals with RPMI-8226 leukemia. As to conditions: 10 µM unless noted.
Experiment [11] deals with OVCAR-8 ovarian. As to conditions: 10 µM unless noted.
Experiment [12] has as its system OVCAR-5 ovarian. As to conditions: 10 µM unless noted.
The subject of experiment [13] is OVCAR-4 ovarian. The note with it: 10 µM unless noted.
In experiment [14] the test system is SK-OV-3 ovarian. The note with it: 10 µM unless noted.
For experiment [15], the system named is IGROV1 ovarian. The note with it: 10 µM unless noted.
Experiment [16] concerns OVCAR-3 ovarian. The note with it: 10 µM unless noted.
Experiment [17] concerns NCI/ADR-RES ovarian. As to conditions: 10 µM unless noted.
For experiment [18], the system named is CCRF-CEM leukemia. The note with it: 10 µM unless noted.
The test system of experiment [19] is HS 578T breast. The note with it: 10 µM.

Turning to `COS(=O)(=O)CCN(CCOS(C)(=O)=O)S(C)(=O)=O`, the growth was 78.9% in experiment [1]; 98.1% in experiment [2]; 86.7% in [3]; 96.7% in [4]; 92.9% in experiment [5]; 96.8% in [6]. Further, the growth in [7] was 115%; in experiment [8] it was 90.5%; in [9], 95.5%; in experiment [10] it was 99.8%; in [11], 94.9%; in [12], 101%. The growth was 107% in [13]; 104% in experiment [14]; 105% in [15]; 105% in [16]; 105% in experiment [17].

Consider `COc1ccc(-c2cnc3ccnn3c2-c2cc(OC)c(OC)c(OC)c2)cc1`, for which the growth in [1] was 36.9%; in experiment [2], 42%; in experiment [3], 48.3%; in experiment [4], 59.6%; in experiment [5], 47.3%; in [6], 46.5%. For the same compound, the growth is -5.57% (active) in [7]; 16.3% in experiment [18]; 46.7% in experiment [8]; 23.9% in experiment [10]; 47% in experiment [11]; 66.1% in experiment [12]. Moreover, the growth in experiment [13] is 75.4%; in experiment [14], 32%; in experiment [15], 62.3%; in experiment [16] it was -37.9% (active); in experiment [19], 16.7%; in [17], 27.4%.

`Clc1ncnc2scc(C3COc4ccccc4O3)c12` (stereo unspecified): the growth in experiment [1] was 107%; in experiment [2] it was 86.6%; in experiment [3] it was 59.5%; in [4], 110%; in [5], 96.2%; in experiment [6], -18.7% (active). The growth in experiment [7] was 97%; in [18], 22.3%; in experiment [8] it was 74.7%; in experiment [10] it was 95.7%; in experiment [11], 92.8%; in experiment [12] it was 94.4%. For the same compound, the growth was 92.8% in [13]; 115% in [14]; 121% in experiment [15]; 106% in experiment [16]; 92.3% in [19]; 109% in experiment [17].

As to `O=C(/C=C/c1ccccc1)n1c(-c2ccccc2)nc2ccccc21`, the growth in experiment [1] is 112%; in [2] it was 101%; in experiment [3] it was 89.8%; in [4], 101%; in experiment [5] it was 104%; in experiment [6] it was 107%. Further, the growth is 85.8% in experiment [7]; 97.8% in experiment [18]; 99.1% in experiment [8]; 105% in experiment [10]; 98.9% in experiment [11]; 95.7% in [12]. Also, the growth in [13] is 101%; in experiment [14], 110%; in [15] it was 105%; in experiment [16], 111%; in [19], 104%; in [17] it was 104%.

For `CC(COC(=O)c1ccccc1)N1CC2CCC(C1)O2` (stereo unspecified), the growth is 107% in [1]; 99.8% in experiment [2]; 86% in experiment [3]; 111% in [4]; 104% in [5]; 96.5% in experiment [6]. The growth in experiment [7] was 89.5%; in [18], 92.7%; in experiment [8], 100%; in [9], 93.2%; in [10], 99.1%; in experiment [11], 93.9%. Besides, the growth in [12] is 101%; in experiment [13], 107%; in experiment [14] it was 96.1%; in [16], 104%; in experiment [19] it was 105%; in [17] it was 111%.

Consider `Clc1cc(Br)ccc1-c1ccc(CNCC2CCNCC2)o1`, for which the growth in [1] was 76.8%; in experiment [2], 86.3%; in [3], -58.5% (active); in experiment [4], 32.2%; in [5], 3.97% (active); in [6], 68.6%. Besides, the growth in experiment [7] is 81.8%; in [18] it was 24%; in experiment [8], 55.6%; in [9], 17.2%; in experiment [10], 43.8%; in [11] it was 33.6%. Also, the growth was 84.8% in experiment [12]; -40.7% (active) in [13]; 67.2% in experiment [14]; 14% in experiment [16]; 62.4% in experiment [19]; 54.7% in [17].

As to `CC1=C(C(=O)Nc2ccc(F)cc2)C(c2ccc(C)cc2)C2=C(CC(C)(C)CC2=O)N1` (stereo unspecified), the growth in [1] is 110%; in [2], 97%; in [3], 63.2%; in [4], 109%; in [5] it was 94.7%; in [6], 69.6%. Moreover, the growth in experiment [7] was 63.7%; in experiment [18], 82.8%; in experiment [8], 85%; in [10], 99.2%; in [11] it was 98.3%; in experiment [12] it was 93.1%. Besides, the growth is 90.8% in experiment [13]; 100% in experiment [14]; 104% in [15]; 92.7% in experiment [16]; 77.4% in experiment [19]; 89.9% in [17].

As for `Cc1cc(C)cc(CCCCCCCCCCCCCCCCCC(=O)O)c1`, the growth was 150% in experiment [1]; 106% in experiment [2]; 89% in experiment [3]; 116% in experiment [4]; 98.9% in experiment [5]; 100% in experiment [6]. Moreover, the growth is 106% in [7]; 98.3% in experiment [8]; 107% in experiment [9]; 99.4% in experiment [10]; 103% in [11]; 105% in experiment [13]. For the same compound, the growth in [15] was 108%; in experiment [16] it was 102%.

As to `C=CC[C@]1(O)CC[C@H]2[C@@H]3CCc4cc(O)ccc4[C@H]3CC[C@@]21C`, the growth was 90.6% in experiment [1]; 96.1% in [2]; 85.7% in experiment [3]; 107% in experiment [4]; 94.5% in experiment [5]; 103% in [6]. In addition, the growth was 97.2% in experiment [7]; 62% in experiment [8]; 38.4% in experiment [9]; 86.5% in experiment [10]; 94.9% in experiment [11]; 98.5% in experiment [12]. Moreover, the growth in [13] is 94.3%; in [14], 107%; in experiment [15], 109%; in experiment [16], 102%; in [17], 87.5%.
